Inconclusive results are not listed. Activity calls are given as the source filed them. Calls come from the whole dose curve; as a rule, active = well fitted activation curve with a large enough effect; inconclusive = small, poorly fitted or top-dose-only effect; inactive = no such curve, though single readings can be large or run the other way.
These molecules were tested against Arylsulfatase A (Homo sapiens) (UniProt P15289) (assay: qHTS screen for enhancers of Arylsulfatase A (ASA1): LOPAC Validation Assay (AID 720538)). Conditions: ASA enzyme activity, LOPAC qHTS enhancer assay; series mostly up to 57.5 µM.
Chain of Arylsulfatase A (Homo sapiens) (P15289 whole entry, looked up): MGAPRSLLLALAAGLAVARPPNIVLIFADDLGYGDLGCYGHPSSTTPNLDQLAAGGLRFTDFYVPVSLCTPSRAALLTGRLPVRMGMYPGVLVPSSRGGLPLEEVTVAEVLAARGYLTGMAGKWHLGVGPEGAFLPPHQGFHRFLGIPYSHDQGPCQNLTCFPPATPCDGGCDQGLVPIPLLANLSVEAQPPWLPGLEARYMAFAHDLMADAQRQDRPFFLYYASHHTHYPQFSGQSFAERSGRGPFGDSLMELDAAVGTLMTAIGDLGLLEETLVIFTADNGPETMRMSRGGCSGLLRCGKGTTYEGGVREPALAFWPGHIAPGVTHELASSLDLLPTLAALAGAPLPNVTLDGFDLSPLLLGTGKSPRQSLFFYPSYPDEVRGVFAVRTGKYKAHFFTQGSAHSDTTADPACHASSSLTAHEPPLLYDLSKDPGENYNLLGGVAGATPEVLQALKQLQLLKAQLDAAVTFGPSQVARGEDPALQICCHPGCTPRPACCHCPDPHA
Source text: Lysosomal storage diseases (LSDs) are caused by genetic mutations in genes encoding proteins important for normal lysosomal function. In affected patients, symptoms are usually not manifested unless the mutations result in more than 90% reduction of enzymatic activity of a specific lysosomal enzyme. […] Small molecules could function as enzyme enhancement agents by binding to and stabilizing mutant misfolded proteins in the endoplasmic reticulum (ER), allowing them to evade the ER associated degradation (ERAD), and eventually reach the lysosome. Moreover, small molecules is hypothesized to be able to enhance the residual activity of deficient lysosomal enzyme by either interacting directly with the mutant enzyme or indirectly by acting in different cellular pathways; resulting to increased levels of the mutant and partially functional protein in the lysosomal compartment.
A cell based assay in 1536 well plate format was developed to evaluate activity of the lysosomal sulfatase ASA1 enzyme. ASA1 is deficient in metachromatic leukodystrophy (MLD), an LSD characterized by progressive neurodegeneration for which specific treatment is not available. Compounds that are active may therefore have some therapeutic application for this disease. This assay was used to validate the ASA1 qHTS using the Sigma LOPAC library. In this assay increase in signal = enhanced ASA1 activity. Activation is the desired outcome for this assay.
NIH Chemical Genomics Center [NCGC]
NIH Molecular Libraries Probe Centers Network [MLPCN]
Assay Submitter (PI): Gustavo Maegawa, Johns Hopkins University School of Medicine
[2] Gieselmann V, et al. Acta Paediatr Suppl. 2008; 97: 15-21
Four microliter (~8,000 cells/well) of SV40-transformed skin fibroblasts from an MLD patient (ASA-I179S) were seeded into a 1,536 solid white plate. Cells were left to adhere for 6 hrs, followed by addition of 23 nL of compounds. Cells were incubated with compounds for 48h at 37 degree C and 5% CO2. Four microliter of 1 mM pNCS substrate/lysis buffer (0.5mM pNCS final concentration) was added and incubated for 14h at room temperature. To stop the reaction, […] of 5 N of NaOH (1N NaOH final concentration) was then added and fluorescence was measured using the ViewLux plate reader (Ex=525 nm; Em=598 nm).

**Q.** How did the outcome turn out when NC(N)=NCCCCN=C(N)N was run?
**A.** The outcome was “inactive”.

**Q.** For O=[N+]([O-])c1ccc(-c2nc(-c3ccc(F)cc3)c(-c3ccncc3)[nH]2)cc1, which outcome is on record?
**A.** Its outcome is “inactive”.

**Q.** For O=C1NC(=O)/C(=C/c2ccc3c(c2)OC(F)(F)O3)S1, which outcome is on record?
**A.** The outcome was “inactive”.

**Q.** CN(C)c1cc2c(Nc3ccc4c(cnn4Cc4ccccc4)c3)ncnc2cn1 was tested. Which outcome did it give?
**A.** The outcome was “inactive”.

**Q.** Which outcome does the source give for Nc1ncnc2n[nH]c(Nc3ccc(F)cc3)c12 here?
**A.** The outcome was “inactive”.

**Q.** With O=C1NC(c2cccc([N+](=O)[O-])c2)=CCN1c1ccccc1O as the molecule, how does the outcome read?
**A.** The outcome was “inactive”.

**Q.** Which outcome does the source give for N[C@@H](Cn1ccc(=O)c(O)c1)C(=O)O here?
**A.** The outcome was “inactive”.

**Q.** How did the outcome turn out when C[N+](C)(C)CCO was run?
**A.** The outcome was “inactive”.

**Q.** How did the outcome turn out when Clc1ccc2c(c1)N=C(N1CCNCC1)c1ccccc1N2 was run?
**A.** Its outcome is “inactive”.

**Q.** For Cc1nn(-c2ccccc2)c(C)c1/C=N/N1CCN(Cc2ccccc2)CC1, which outcome is on record?
**A.** The outcome was “inactive”.

**Q.** With COc1ccccc1N1CCN(CCN2C(=O)CC3(CCCC3)CC2=O)CC1 as the molecule, how does the outcome read?
**A.** Its outcome is “inactive”.

**Q.** How did the outcome turn out when Cn1cnc2c(NCc3ccccc3)nc(NCCO)nc21 was run?
**A.** Its outcome is “inactive”.

**Q.** COC(=O)C1=CO[C@@H](O)[C@@H]2C(CO)=CC[C@H]12 was tested. Which outcome did it give?
**A.** Its outcome is “inactive”.

**Q.** How did the outcome turn out when CC(C)N(CCC(=O)c1ccc2ccccc2c1)Cc1ccccc1 was run?
**A.** The outcome was “inactive”.

**Q.** Which outcome does the source give for CCN(CC)CCNC(=O)c1ccc(NS(C)(=O)=O)cc1 here?
**A.** Its outcome is “inactive”.

From PubChem BioAssay (NCATS)
